Assay results taken from PubChem BioAssay (NCI).
Compounds without any hit were thinned out: in the full panel of roughly 83,000, 20% have a hit.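 Method: cells in 96-well plates; compound added at one concentration; 48 h incubation; percent growth measured; values under 10 scored active.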 Unmarked numbers belong to inactive results. Active and inactive are the calls of the source.

How the values were obtained:
Test in all cases: NCI-60 one-dose screen, 48 h (100 = growth as untreated, 0 = no growth, -100 = all killed)
Details in all cases: 10 µM
DU-145 prostate = tested on: DU-145 prostate
K-562 leukemia = tested on: K-562 leukemia
MDA-MB-231 breast = tested on: MDA-MB-231 breast
RXF 393 renal = tested on: RXF 393 renal
SF-268 CNS = tested on: SF-268 CNS
SF-295 CNS = tested on: SF-295 CNS
SF-539 CNS = tested on: SF-539 CNS
UACC-257 melanoma = tested on: UACC-257 melanoma
M14 melanoma = tested on: M14 melanoma
HCT-15 colon = tested on: HCT-15 colon
HT29 colon = tested on: HT29 colon
SNB-75 CNS = tested on: SNB-75 CNS
U251 CNS = tested on: U251 CNS
PC-3 prostate = tested on: PC-3 prostate
SK-MEL-5 melanoma = tested on: SK-MEL-5 melanoma
UACC-62 melanoma = tested on: UACC-62 melanoma
SK-MEL-28 melanoma = tested on: SK-MEL-28 melanoma
SNB-19 CNS = tested on: SNB-19 CNS
LOX IMVI melanoma = tested on: LOX IMVI melanoma

| SMILES | growth (DU-145 prostate) | growth (K-562 leukemia) | growth (MDA-MB-231 breast) | growth (RXF 393 renal) | growth (SF-268 CNS) | growth (SF-295 CNS) | growth (SF-539 CNS) | growth (UACC-257 melanoma) | growth (M14 melanoma) | growth (HCT-15 colon) | growth (HT29 colon) | growth (SNB-75 CNS) | growth (U251 CNS) | growth (PC-3 prostate) | growth (SK-MEL-5 melanoma) | growth (UACC-62 melanoma) | growth (SK-MEL-28 melanoma) | growth (SNB-19 CNS) | growth (LOX IMVI melanoma) |
| --- | --- | --- | --- | --- | --- | --- | --- | --- | --- | --- | --- | --- | --- | --- | --- | --- | --- | --- | --- |
| COc1ccc(-c2ccccc2)cc1C(=O)c1ccc(-c2ccccc2)cc1 | 94% | 20.8% | 96.8% | 85.7% | 88.5% | 53.4% | 88.4% | 106% | 52% | 63.1% | 41.8% | 87.5% | 77% | 71.6% | 73.1% | 62.2% | 76.5% |  |  |
| CCOc1nc(-c2ccccc2)cc2c(O)c(C(=O)N/N=C/c3ccc(OC)cc3)[nH]c(=O)c12 | 122% | 74.4% | 126% | 6.86% (active) | 112% | 91% | 93.2% | 130% | 110% | 110% | 108% | 91.7% |  | 88% | 53.5% | 104% | 114% | 96.9% | 114% |
| COc1ccc(/C(=C/c2cc(OC)c(OC)cc2[N+](=O)[O-])C(=O)O)cc1 | 124% | 94.6% | 96.7% | 126% | 111% | 121% | 99.6% | 118% | 104% | 107% |  | 93.8% | 107% | 99.2% |  | 106% | 116% | 106% | 97.1% |
| O=C(OCC1OC(n2cc(C(F)(F)F)c(=O)[nH]c2=O)CC1OC(=O)c1ccc([N+](=O)[O-])cc1)c1ccc([N+](=O)[O-])cc1 (stereo not given) | 30.3% | 62% | 95.3% | 80.3% | 55.6% | 63.5% | 18.3% | 38.4% | -17.6% (active) | 87% | 75.3% |  | 76.1% | 71.7% | 43.2% | 30.7% | 86.9% | 94.5% | 64.2% |
| COc1ccccc1CNCCCN1C(=O)c2ccc3c4c(ccc(c24)C1=O)C(=O)N(CCCNCCNCCCN)C3=O | 16.3% | 10.2% | 20.3% | 25.2% | 1.02% (active) | 51.3% | 14.1% | -6.36% (active) | 46.7% | 90% | 6.6% (active) | 28.4% | -1.05% (active) |  | -31.7% (active) | 23.5% | 25.4% | 10.3% | 6.84% (active) |
| Cn1cnc([N+](=O)[O-])c1Sc1nnc(-c2ccccc2)c(-c2ccccc2)n1 | 81.9% | 51% | 102% |  | 85.1% | 87.7% | 111% | 79.9% | 76.9% | 56% | 74.8% | 100% | 77.7% | 95.5% | 106% | 64.3% | 76% | 109% | 67.8% |
| COc1ccc(Cn2cc3c(c2-c2cc(OC)c(OC)c(OC)c2)CCc2cnoc2-3)cc1N | 1.73% (active) | 15% | 19.5% | 35% | 15.4% | -16.9% (active) | 5.21% (active) | 65.9% | 6.22% (active) | 17.5% |  | 50.5% | 23.2% | 31.1% | -17.9% (active) | 50.5% | 62% | 44.6% | 18.7% |
| COc1c(C)c(C)c(OC)c2c1[nH]c(=O)c1c3cccnc3cn21 | 111% | 102% | 86.1% | 116% | 112% | 119% | 103% | 126% | 103% | 118% | 104% |  | 106% | 97.3% | 119% | 98.4% | 125% | 108% | 107% |
| O=C1/C(=C/c2cccs2)CCC/C1=C\c1cccs1 | 92.9% | 94.8% |  | 91.9% | 96.2% | 104% | 100% | 96.9% | 87.5% | 78.9% | 73.9% | 110% | 83.8% | 89.6% | 83% | 77% | 102% | 105% | 92.4% |
